# Assay results published in the OligoGym collection.
# Molecular target: KCNMB2
# Experiment: pooled miR-30 sensor sort-seq; sequence = guide strand
# Settings: shRNA
# Also: reference of the scale not given here.
row,Sequence,sensor-assay potency score (higher = more potent)
1,TTTGTTAGGATAACACTCTTCT,0.649
2,TAACACTCTTCTGGTTTCCTTC,-0.332
3,TTTTGTTAGGATAACACTCTTC,-0.026
4,TAGGATAACACTCTTCTGGTTT,0.203
5,TTAGGATAACACTCTTCTGGTT,-1.15
6,TGTTAGGATAACACTCTTCTGG,-0.415
7,TTATTGTCTCTTCTGTGTGGTA,-0.319
8,TTTATTGTCTCTTCTGTGTGGT,0.74
9,TTGATTTTTATTGTCTCTTCTG,-0.466
10,TAGGGAACTCATAACAGACTGC,-0.389
11,TTTTATTGTCTCTTCTGTGTGG,0.163
12,TTCCATGACAACATTCACCAGG,-0.0986

# Molecular target: KCNN2
# Experiment: as above
# Settings: shRNA
row,Sequence,sensor-assay potency score (higher = more potent)
1,ATGAACAACTGTATTTCCCTGG,0.818
2,TTGTCGTAGCTCTCCATCTGAG,-1.04
3,TTGATGAATAGCTTGCAGGAAT,-0.859
4,TACTTTTGCATGATCTATCTTT,-0.0765
5,TAGCTTGCAGGAATTTTCGTTG,-0.466
6,TTCTTAATTGATGAATAGCTTG,-1.14
7,TTCTCGAAGTCTTCACTCCTTT,-0.431
8,TTAGACACCACGATCTCGGGGG,1.02
9,TTAATTGATGAATAGCTTGCAG,0.193
10,ATTGATATCAACCACATCGCTC,-0.533
11,TTACACTTCTTAATTGATGAAT,-0.837
12,TAATTGATGAATAGCTTGCAGG,-0.772

# Molecular target: KCNN3
# Experiment: as above
# Settings: shRNA
row,Sequence,sensor-assay potency score (higher = more potent)
1,TACATGACATTCTGCATCTTGG,-0.595
2,TTTGGCATGGTCAATCTTCTTT,-0.404
3,TTGTCGATCACGAAGAGCTGGA,0.137
4,TTCTCCAGGTCTTCGCTCCGGT,-0.356
5,TAGATTAACCATGTTTCCCGAA,-0.326
6,TTGAAGTTGATCTTGTTGAGGG,0.397
7,TTGGTCACTCAGCTTCCTCTGT,-0.263
8,TAGGTCATGGCTATCCGCCAGT,-0.594
9,TAAGTCATACATGACATTCTGC,0.0328
10,AAAGTTACTAGTTACGTCCTGC,0.827
11,TTCTTTAGCAGCTTTGTGTGTT,0.0976
12,ATACATGACATTCTGCATCTTG,0.37
